Data: PubChem BioAssay AID1159580 (chemical genetic matrix, 2015)
Among all 5,500 compounds or so, about 2,000 (36%) were called active. Roughly 18% stayed inconclusive and do not appear here. No stated cut-off is given here; in the data, active means normalized growth mostly below about 0.91 (no sharp cut-off); inconclusive means no clear call, values can overlap the other calls; inactive means mostly above about 0.92. The list shows a part of the results.

Test: chemical genetic growth profiling, strain panel (AID 1159580);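 further: tested at 20 µM; growth read once vehicle control cultures reached saturation at 30 °C; 1 = growth at the plate median or of vehicle wells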
Details: S. cerevisiae deletion strains, growth OD

Measured: normalized growth

CC(=O)O[C@H]1CC2CCC3C(CC[C@@]4(C)C3C[C@H]([N+]3(C)CCCCC3)[C@@H]4OC(C)=O)[C@@]2(C)C[C@@H]1[N+]1(C)CCCCC1 (stereo not given in full)
inactive: locus YAL021C, strain ccr4, stronger effect = lower value 1.02 | locus YAL026C, strain drs2, stronger effect = lower value 1.02 | locus YAL030W, strain snc1, stronger effect = lower value 1.02 | locus YBL061C, strain skt5, stronger effect = lower value 1.01 | locus YBR009C, strain hhf1, stronger effect = lower value 1.03 | locus YBR023C, strain chs3, stronger effect = lower value 1.03 | locus YBR171W, strain sec66, stronger effect = lower value 1.04 | locus YBR231C, strain swc5, stronger effect = lower value 1.02 | locus YBR279W, strain paf1, stronger effect = lower value 1.01 | locus YCL011C, strain gbp2, stronger effect = lower value 1.02 | locus YCL016C, strain dcc1, stronger effect = lower value 1.02 | locus YCL061C, strain MRC1, stronger effect = lower value 1.02 | locus YCL069W, strain vba3, stronger effect = lower value 1.01 | locus YCR088W, strain abp1, stronger effect = lower value 1.01 | locus YDL005C, strain med2, stronger effect = lower value 1.02 | locus YDL040C, strain nat1, stronger effect = lower value 1.02 | locus YDR001C, strain nth1, stronger effect = lower value 1.01 | locus YDR069C, strain doa4, stronger effect = lower value 1.02 | locus YDR137W, strain rgp1, stronger effect = lower value 1.04 | locus YDR159W, strain sac3, stronger effect = lower value 1.04 | locus YDR195W, strain ref2 0.978 | locus YDR297W, strain sur2, stronger effect = lower value 1.01 | locus YDR334W, strain swr1, stronger effect = lower value 1.01 | locus YDR335W, strain msn5, stronger effect = lower value 1.02 | locus YDR392W, strain spt3, stronger effect = lower value 0.943 | locus YEL003W, strain gim4, stronger effect = lower value 1.02 | locus YEL037C, strain rad23, stronger effect = lower value 1.02 | locus YEL061C, strain CIN8 (second series), stronger effect = lower value 1.02 | locus YER015W, strain faa2, stronger effect = lower value 1.01 | locus YER016W, strain bim1, stronger effect = lower value 1.02 | locus YER111C, strain swi4, stronger effect = lower value 1.01 | locus YER155C, strain BEM2 (second series), stronger effect = lower value 1.03 | locus YFR010W, strain ubp6, stronger effect = lower value 1.01 | locus YGL167C, strain pmr1, stronger effect = lower value 1.02 | locus YGL173C, strain kem1, stronger effect = lower value 1.03 | locus YGL227W, strain vid30, stronger effect = lower value 1.01 | locus YGL240W, strain doc1, stronger effect = lower value 1.02 | locus YGL253W, strain hxk2, stronger effect = lower value 1.02 | locus YHR013C, strain ard1, stronger effect = lower value 1.01 | locus YHR027C, strain rpn1, stronger effect = lower value 1.01 | locus YHR030C, strain SLT2, stronger effect = lower value 1.04 | locus YHR079C, strain IRE1, stronger effect = lower value 1.03 | locus YHR142W, strain chs7, stronger effect = lower value 1.02 | locus YJL092W, strain hpr5, stronger effect = lower value 1.01 | locus YJL095W, strain BCK1 (second series), stronger effect = lower value 1.02 | locus YJL095W, strain BCK1, stronger effect = lower value 1.02 | locus YJL115W, strain asf1, stronger effect = lower value 1.03 | locus YJL129C, strain trk1, stronger effect = lower value 1.02 | locus YJL154C, strain vps35, stronger effect = lower value 1.01 | locus YJL164C, strain tpk1, stronger effect = lower value 1.01 | locus YJL166W, strain qcr8, stronger effect = lower value 1.02 | locus YJL187C, strain SWE1, stronger effect = lower value 1.02 | locus YJR066W, strain TOR1, stronger effect = lower value 0.979 | locus YKL160W, strain elf1, stronger effect = lower value 1.02 | locus YKR026C, strain gcn3, stronger effect = lower value 1 | locus YKR091W, strain srl3, stronger effect = lower value 1.02 | locus YLL001W, strain dnm1, stronger effect = lower value 1.02 | locus YLL026W, stronger effect = lower value 1.03 | locus YLL041C, strain sdh2, stronger effect = lower value 1.02 | locus YLR027C, strain aat2, stronger effect = lower value 1.02 | locus YLR113W, strain HOG1, stronger effect = lower value 0.988 | locus YLR221C, strain rsa3, stronger effect = lower value 1.01 | locus YLR258W, strain gsy2, stronger effect = lower value 1.02 | locus YLR262C, strain YPT6 (second series), stronger effect = lower value 1.04 | locus YLR320W, strain mms22, stronger effect = lower value 1.01 | locus YLR342W, strain FKS1, stronger effect = lower value 1.03 | locus YLR357W, strain rsc2, stronger effect = lower value 0.991 | locus YLR370C, strain arc18, stronger effect = lower value 1.03 | locus YLR384C, strain iki3, stronger effect = lower value 1.01 | locus YML120C, strain ndi1, stronger effect = lower value 1.01 | locus YMR058W, strain fet3, stronger effect = lower value 1.02 | locus YMR125W, strain sto1, stronger effect = lower value 1.02 | locus YMR129W, stronger effect = lower value 1.02 | locus YMR205C, strain PFK2, stronger effect = lower value 1.02 | locus YMR231W, strain pep5, stronger effect = lower value 1.01 | locus YNL071W, strain lat1, stronger effect = lower value 1.01 | locus YNL183C, strain NPR1, stronger effect = lower value 0.974 | locus YNL209W, strain ssb2, stronger effect = lower value 1.01 | locus YNL248C, strain rpa49, stronger effect = lower value 0.988 | locus YNL322C, strain KRE1 (second series), stronger effect = lower value 1.02 | locus YNR049C, strain mso1, stronger effect = lower value 1.01 | locus YOR001W, strain rrp6, stronger effect = lower value 1.03 | locus YOR070C, strain gyp1, stronger effect = lower value 1.02 | locus YOR080W, strain dia2, stronger effect = lower value 1.03 | locus YOR083W, strain WHI5, stronger effect = lower value 1.02 | locus YOR106W, strain vam3, stronger effect = lower value 1.02 | locus YOR231W, strain MKK1, stronger effect = lower value 1.03 | locus YOR265W, strain rbl2, stronger effect = lower value 1.02 | locus YOR270C, strain vph1, stronger effect = lower value 1.05 | locus YOR290C, strain snf2, stronger effect = lower value 1.02 | locus YPL051W, strain arl3, stronger effect = lower value 1.02 | locus YPL078C, strain atp4, stronger effect = lower value 1.01 | locus YPL106C, strain sse1, stronger effect = lower value 1 | locus YPL240C, strain hsp82, stronger effect = lower value 1.02 | locus YPL256C, strain CLN2, stronger effect = lower value 1.04
